From PubChem BioAssay AID1159580 (chemical genetic matrix, 2015)
Values joined by “and” are separate entries in the source; they are usually repeats but may differ in a detail not shown here. Equal entries are not always repeated. Hit rate of the full screen: of about 5,500 compounds, about 2,000 (36%) were called active. About 18% were inconclusive and are not listed. Rule as the data show it: active = normalized growth mostly below about 0.91 (no sharp cut-off); inconclusive = no clear call, values can overlap the other calls; inactive = mostly above about 0.92. Some of the results follow.

Test: chemical genetic growth profiling, strain panel (AID 1159580);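 also: tested at 20 µM; growth read once vehicle control cultures reached saturation at 30 °C; 1 = growth at the plate median or of vehicle wells; lower values mean less growth of the strain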
Details: S. cerevisiae deletion strains, growth OD

Measured: normalized growth

CC(C)c1c(O)ccc2c1CCC1C(C)(C)CCC[C@]21C (stereo partly specified)
active: locus YAL013W, strain DEP1, stronger effect = lower value 0.063 | locus YAL021C, strain ccr4, stronger effect = lower value 0.888 | locus YAL026C, strain drs2, stronger effect = lower value 0.451 | locus YAL030W, strain snc1, stronger effect = lower value 0.319 | locus YBL061C, strain skt5, stronger effect = lower value 0.329 | locus YBR009C, strain hhf1, stronger effect = lower value 0.182 | locus YBR021W, strain FUR4, stronger effect = lower value 0.517 | locus YBR023C, strain chs3, stronger effect = lower value 0.43 | locus YBR171W, strain sec66, stronger effect = lower value 0.606 | locus YBR229C, strain ROT2, stronger effect = lower value 0.245 | locus YBR231C, strain swc5, stronger effect = lower value 0.258 | locus YBR279W, strain paf1, stronger effect = lower value 0.769 | locus YCL011C, strain gbp2, stronger effect = lower value 0.365 | locus YCL016C, strain dcc1, stronger effect = lower value 0.353 | locus YCL029C, strain bik1, stronger effect = lower value 0.29 | locus YCR088W, strain abp1, stronger effect = lower value 0.848 | locus YDL035C, strain GPR1, stronger effect = lower value 0.118 | locus YDL040C, strain nat1, stronger effect = lower value 0.749 | locus YDL074C, strain BRE1, stronger effect = lower value 0.111 | locus YDL101C, strain DUN1, stronger effect = lower value 0.185 | locus YDL134C, strain PPH21, stronger effect = lower value 0.0876 | locus YDL185W, strain tfp1, stronger effect = lower value 0.135 | locus YDL192W, strain arf1, stronger effect = lower value 0.139 | locus YDR069C, strain doa4, stronger effect = lower value 0.842 | locus YDR101C, strain arx1, stronger effect = lower value 0.43 | locus YDR137W, strain rgp1, stronger effect = lower value 0.134 | locus YDR150W, strain NUM1, stronger effect = lower value 0.399 | locus YDR159W, strain sac3, stronger effect = lower value 0.304 | locus YDR162C, strain NBP2, stronger effect = lower value 0.0592 | locus YDR195W, strain ref2 0.163 | locus YDR297W, strain sur2, stronger effect = lower value 0.353 | locus YDR318W, strain mcm21, stronger effect = lower value 0.182 | locus YDR335W, strain msn5, stronger effect = lower value 0.863 | locus YDR388W, stronger effect = lower value 0.38 | locus YDR392W, strain spt3, stronger effect = lower value 0.141 | locus YDR502C, strain sam2, stronger effect = lower value 0.185 | locus YEL003W, strain gim4, stronger effect = lower value 0.543 | locus YEL061C, strain CIN8 (second series), stronger effect = lower value 0.667 | locus YER015W, strain faa2, stronger effect = lower value 0.548 | locus YER016W, strain bim1, stronger effect = lower value 0.302 | locus YER110C, stronger effect = lower value 0.713 | locus YER155C, strain BEM2, stronger effect = lower value 0.0776 | locus YER167W, strain BCK2, stronger effect = lower value 0.0994 | locus YGL078C, strain dbp3, stronger effect = lower value 0.835 | locus YGL086W, strain mad1, stronger effect = lower value 0.135 | locus YGL167C, strain pmr1, stronger effect = lower value 0.248 | locus YGL227W, strain vid30, stronger effect = lower value 0.691 | locus YGL240W, strain doc1, stronger effect = lower value 0.822 | locus YGL248W, strain PDE1, stronger effect = lower value 0.113 | locus YGL253W, strain hxk2, stronger effect = lower value 0.67 | locus YGR135W, strain pre9, stronger effect = lower value 0.373 | locus YGR252W, strain gcn5, stronger effect = lower value 0.212 | locus YHR013C, strain ard1, stronger effect = lower value 0.548 | locus YHR027C, strain rpn1, stronger effect = lower value 0.527 | locus YHR030C, strain SLT2, stronger effect = lower value 0.06 and 0.129 | locus YHR079C, strain IRE1 (second series), stronger effect = lower value 0.335 | locus YHR079C, strain IRE1, stronger effect = lower value 0.215 | locus YHR094C, strain hxt1, stronger effect = lower value 0.272 | locus YHR129C, strain ARP1, stronger effect = lower value 0.0824 | locus YHR142W, strain chs7, stronger effect = lower value 0.682 | locus YHR200W, strain rpn10, stronger effect = lower value 0.309 | locus YIL066C, strain RNR3, stronger effect = lower value 0.111 | locus YIL073C, strain SPO22, stronger effect = lower value 0.181 | locus YIL125W, strain kgd1, stronger effect = lower value 0.395 | locus YIR030C, strain dcg1, stronger effect = lower value 0.292 | locus YJL095W, strain BCK1 (second series), stronger effect = lower value 0.103 | locus YJL095W, strain BCK1, stronger effect = lower value 0.0705 and 0.204 | locus YJL129C, strain trk1, stronger effect = lower value 0.259 | locus YJL134W, strain LCB3, stronger effect = lower value 0.373 | locus YJL164C, strain tpk1, stronger effect = lower value 0.197 | locus YJL166W, strain qcr8, stronger effect = lower value 0.32 | locus YJL168C, strain set2, stronger effect = lower value 0.725 | locus YJL187C, strain SWE1 (second series), stronger effect = lower value 0.117 | locus YJL187C, strain SWE1, stronger effect = lower value 0.403
inactive: locus YCL069W, strain vba3, stronger effect = lower value 0.932 | locus YDL005C, strain med2, stronger effect = lower value 0.961 | locus YDR001C, strain nth1, stronger effect = lower value 1 | locus YDR334W, strain swr1, stronger effect = lower value 0.974 | locus YEL037C, strain rad23, stronger effect = lower value 0.991 | locus YER111C, strain swi4, stronger effect = lower value 0.971 | locus YER155C, strain BEM2 (second series), stronger effect = lower value 0.925 | locus YFR010W, strain ubp6, stronger effect = lower value 0.929 | locus YGL173C, strain kem1, stronger effect = lower value 0.947 | locus YJL092W, strain hpr5, stronger effect = lower value 0.926 | locus YJL115W, strain asf1, stronger effect = lower value 1.02 | locus YJL154C, strain vps35, stronger effect = lower value 1.01
